Assay results reported in PubChem BioAssay (NCATS).
“And” between values parts separate entries of the source, which are not always exact repeats. Equal entries are not always repeated. The source made the active and inactive calls. Calls follow the shape of the dose curve; as a rule, active = well fitted activation curve with a large enough effect; inconclusive = small, poorly fitted or top-dose-only effect; inactive = no such curve, though single readings can be large or run the other way.

Target: Cytochrome P450 3A4 (Homo sapiens) (UniProt P08684)
Test: qHTS Assay for Activators of Cytochrome P450 3A4 (AID 885); also: nearly all actives have a fitted effect of over 65% in size
Conditions: recombinant CYP3A4, Luciferin-PPXE luminescence, 60 min; series mostly up to 57.1 µM
Method in brief: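 Activators are scored by enhanced luminescence from CYP3A4 conversion of luciferin-PPXE (25uM, equal to KM) to luciferin, after 60 min at RT with an NADPH-regenerating system.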

Cytochrome P450 3A4 (Homo sapiens), sequence (P08684 whole entry, looked up): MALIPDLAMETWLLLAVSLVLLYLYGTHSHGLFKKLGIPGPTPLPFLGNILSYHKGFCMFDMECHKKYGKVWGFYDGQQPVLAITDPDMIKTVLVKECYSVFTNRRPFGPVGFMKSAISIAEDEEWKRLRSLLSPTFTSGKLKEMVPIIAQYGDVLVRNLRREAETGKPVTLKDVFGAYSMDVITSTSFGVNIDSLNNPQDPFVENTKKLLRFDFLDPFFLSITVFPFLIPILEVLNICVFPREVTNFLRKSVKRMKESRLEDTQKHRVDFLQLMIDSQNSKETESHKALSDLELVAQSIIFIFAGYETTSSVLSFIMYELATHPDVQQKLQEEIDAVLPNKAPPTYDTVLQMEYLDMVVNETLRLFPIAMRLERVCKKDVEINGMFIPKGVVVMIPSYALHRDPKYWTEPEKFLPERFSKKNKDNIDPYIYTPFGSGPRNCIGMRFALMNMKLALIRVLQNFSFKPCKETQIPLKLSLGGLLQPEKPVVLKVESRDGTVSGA

Activity change, positive = activation, inactive:
COC(=O)[C@@H]1CC[C@H](C)[C@@H](c2ccc(C)cc2)N1C(=O)c1ccc(/C=N\O[C@@H](C)c2cn([C@H]3COC[C@H]3O)nn2)cc1 -43.4% [at 11.4 µM]
CO[C@@H]1COC(=O)[C@H](COCc2ccccc2)NC(=O)C/C=C\[C@@H](C)[C@H](OC)COC(=O)[C@@H](C)NC(=O)C/C=C\[C@H]1C -36.6% [at 11.4 µM]
C=CC[C@@H]1C=C[C@H](O/N=C(\C)CCN2CCCc3nc(C)c(C)cc32)[C@H](CO)O1 -70.1% [at 11.4 µM]
CC(C)(C)N1C(=O)[C@H]2[C@H]3[C@H](O)[C@H](O)C/C(=N/OC[C@@H](O)COCc4ccco4)[C@H]3CC[C@@H]2C1=O -30.9% [at 11.4 µM]
CC(C)=CCC/C(C)=C/CO/N=C1/C[C@@H](O)[C@@H](O)[C@@H]2[C@@H]3C(=O)N(C[C@@H]4CCCO4)C(=O)[C@H]3CC[C@H]12 -35.7% [at 11.4 µM]
C/C(CCN1CCCc2nc(C)c(C)cc21)=N\O[C@@H](C)c1cc(-c2c(C)cc(C)cc2C)no1 -56.9% [at 11.4 µM]
CO[C@@H]1/C=C\CC(=O)N[C@@H](C)C(=O)OC[C@@H](OC)[C@H](C)/C=C\CC(=O)OC[C@H]1C -36.7% [at 11.4 µM]
COC(=O)C/C=C\[C@@H](C)[C@@H](/C=N\OC[C@@H](C)[C@H](OCc1ccccc1)C(C)C)OC -33% [at 11.4 µM]
COC(=O)[C@@H]1CC[C@H](C)[C@@H](c2ccc(C)cc2)N1C(=O)c1ccc(/C=N\O[C@@H](C)CN2CCCc3nc(C)c(C)cc32)cc1 -48.9% [at 11.4 µM]
CC(C)=CCC/C(C)=C/CO/N=C1/C[C@@H](O)[C@@H](O)[C@@H]2[C@@H]3C(=O)N(Cc4ccccc4)C(=O)[C@H]3CC[C@H]12 -49.8% [at 11.4 µM]
CC(C)CO/N=C1/C[C@@H](O)[C@@H](O)[C@@H]2[C@@H]3C(=O)N([C@@H](C)c4ccccc4)C(=O)[C@H]3CC[C@H]12 -46.1% [at 11.4 µM]
CO[C@H]1COC(=O)C/C=C\[C@@H](C)[C@H](OC)COC(=O)CCC[C@@H]1C -58.3% [at 11.4 µM]
CC(C)=CCC/C(C)=C/CO/N=C1/C[C@@H](O)[C@@H](O)[C@@H]2[C@@H]3C(=O)N(C4CCCCC4)C(=O)[C@H]3CC[C@H]12 -36.4% [at 11.4 µM]
O=C1[C@H]2[C@H]3[C@H](O)[C@H](O)C/C(=N/OC[C@@H](O)COCc4ccco4)[C@@H]3CC[C@@H]2C(=O)N1C1CCCCC1 -51.1% [at 11.4 µM]
C[C@H](O/N=C1/[C@H]2O[C@@H]2[C@@H](O)[C@H]2[C@H]1CCn1c(=O)n(-c3ccccc3)c(=O)n12)c1cn([C@H](CO)Cc2ccccc2)nn1 -48.5% [at 11.4 µM] and -48.2% [at 11.4 µM]
CO[C@H]1COC(=O)[C@@H](C)COC(=O)[C@@H](Cc2ccccc2)NC(=O)C/C=C\[C@H]1C -36.8% [at 11.4 µM]
CO[C@H]1COC(=O)CCC[C@@H](C)[C@H](OC)COC(=O)[C@H]2CCCN2C(=O)C/C=C\[C@@H]1C -30.7% [at 11.4 µM]
CCCC[C@@H]1CN2[C@H](c3ccc(Br)cc3)[C@@H](C)CC[C@H]2C(=O)O1 -59.6% [at 11.4 µM]

Potency, inactive:
COC(=O)c1ccc(C23CC4(C2)[C@H](CN(CC2CCCCC2)[C@@H]4c2ccccc2)C3c2ccc(C(F)(F)F)cc2)cc1 (stereo not given in full)
COC(=O)c1ccc(C23CC4(C2)[C@H](CN(C)[C@@H]4c2ccccc2)C3c2ccccc2)cc1 (stereo not given in full)
N#Cc1ccc(C23CC4(C2)[C@H](CN(P(=O)(c2ccccc2)c2ccccc2)[C@@H]4c2ccccc2)C3c2ccc(Cl)nc2)cc1 (stereo not given in full)
N#Cc1ccc(C23CC4(C2)[C@H](CN(Cc2ccc(-c5ccccc5)cc2)[C@@H]4c2ccccc2)C3c2ccccc2)cc1 (stereo not given in full)
COC(=O)[C@@H]1C[C@H]2CC[C@H](O)C[C@H]2N1Cc1ccc(N2CCOCC2)cc1
FC(F)(F)c1ccc(CN2C[C@@H]3C(c4ccc(C(F)(F)F)cc4)C4(c5ccccc5)CC3(C4)[C@H]2c2ccccc2)cc1 (stereo not given in full)
Cn1c(N)c(C(=O)COC(=O)c2cc(C3CC3)nc3ccccc23)c(=O)n(C)c1=O
COC(=O)c1ccc(CN2[C@@H]3C[C@@H](O)CC[C@@H]3C[C@H]2C(=O)OC)cc1
Nc1cc(=O)[nH]c(=O)n1Cc1ccccc1
CCC1=C2CC[C@H]3C(=O)NC(=O)[C@H]3[C@H]2[C@@]2(C)C(=NCC3CC3)OC(=O)N2C1=O
N#Cc1ccc(C23CC4(C2)[C@H](CN(CC2CCCCC2)[C@@H]4c2ccccc2)C3c2ccc(C(F)(F)F)cc2)cc1 (stereo not given in full)
COC(=O)[C@@H]1C[C@@]2(O)[C@H](O)[C@H](O)[C@H](O)C[C@H]2N1Cc1ccc(N2CCN(C)CC2)cc1
COC(=O)[C@@H]1C[C@@]2(O)[C@H](O)[C@H](O)[C@H](O)C[C@H]2N1Cc1ccc(C(F)(F)F)cc1
COC(=O)c1cccc(C23CC4(C2)[C@H](CN(Cc2ccc(-c5ccccc5)cc2)[C@@H]4c2ccccc2)C3c2ccc(C(F)(F)F)cc2)c1 (stereo not given in full)
Clc1ccc(C2[C@H]3CN(Cc4ccc(-c5ccccc5)cc4)[C@H](c4ccccc4)C34CC2(c2ccccc2)C4)cn1 (stereo not given in full)
c1ccc(-c2ccc(CN3C[C@@H]4C(c5ccccc5)C5(c6cccnc6)CC4(C5)[C@H]3c3ccccc3)cc2)cc1 (stereo not given in full)
N#CCC(=O)NC(=O)NCC1CC1
COC(=O)[C@@H]1C[C@@H]2CC[C@@H](O)C[C@@H]2N1Cc1ccc(C(F)(F)F)cc1
Cc1c(O)c(O)cc2c1oc1c3ccccc3oc(=O)c21
COC(=O)[C@@H]1C[C@H]2CC[C@H](O)C[C@H]2N1Cc1ccc(C)s1
Cn1c(=O)cc(N)n(Cc2ccccc2)c1=O
FC(F)(F)c1ccc(C2[C@H]3CN(Cc4ccc(-c5ccccc5)cc4)[C@H](c4ccccc4)C34CC2(c2cccnc2)C4)cc1 (stereo not given in full)
